# Screens deposited in PubChem by National Center for Advancing Translational Sciences (NCATS).
# A selection: hits, their analogues and other compounds. The true share with any hit is near 21%.
# Shiga inhibitor – A qHTS for Small Molecule Inhibitors of Shiga Toxin; Vero cells, Shiga toxin protein synthesis inhibition reporter; inhibition, % at 38.7 µM; 290,000 compounds, 9.2% hits; in the data active = inhibition mostly above about 28%, no sharp cut-off; inactive = mostly below about 43%; also: 0% is about no effect
# SARS PLP yeast – qHTS of Yeast-based Assay for SARS-CoV PLP | Potency, µM (top dose mostly 32.9 µM), for inactives: at the highest dose activity, positive = growth rescue, hits mostly activators | S. cerevisiae expressing SARS-CoV PLpro, growth rescue | AID 485353, 2010 | 330,000 compounds, 0.19% hits; calls by dose curve; also: potency is read from the fitted curve at half-maximal effect; 0% is about no effect; nearly all actives have a fitted effect of over 55% in size
# Pf growth 96h – Primary qHTS for delayed death inhibitors of the malarial parasite plastid, 96 hour incubation; P. falciparum luciferase reporter growth, 96 h; Potency, µM (series often up to 28.7 µM), for the others: top-dose activity change, negative = inhibition, hits mostly inhibitors; 320,000 compounds, 6.9% hits; AID 504834, 2011; also: potency is read from the fitted curve at half-maximal effect; % is scaled to controls: 0 for no effect and ±100 for the full control effect
#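 Luminescence readout: decreased luciferase signal marks inhibited growth of reporter-expressing P. falciparum in infected red cells (2% hematocrit, 0.05% parasitemia final), exposed to compound two generations (96 h, 37 C, 5% CO2).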
# Pf growth 48h – Primary qHTS for delayed death inhibitors of the malarial parasite plastid, 48 hour incubation; P. falciparum luciferase growth in erythrocytes, 48 h; Potency, µM (series often up to 28.7 µM), for the others: at the highest dose activity change, negative = inhibition, actives largely listed as inhibitors; 310,000 compounds, 5.9% hits; AID 504832, 2011; also: potency is read from the fitted curve at half-maximal effect; % is scaled to controls: 0 for no effect and ±100 for the full control effect
#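 Luciferase-expressing parasites in RBCs, 2% Hct / 0.1% parasitemia final; RPMI 1640 + 0.5% Albumax; 37 C, 5% CO2, one generation; luminescence read-out, lower signal = inhibition.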
# CHX counter – Cycloheximide Counterscreen for Small Molecule Inhibitors of Shiga Toxin; cell reporter, cycloheximide protein synthesis inhibition counterscreen; max response, %; 300,000 compounds, 12% hits; AID 2314, 2010; in the data active = max response mostly above about 13%, no sharp cut-off; inactive = mostly below about 14%; also: read at 38.3 µM for the half of the compounds with a filed dose; 0% is about no effect
# NS1 inh – qHTS Assay for Inhibitors of Influenza NS1 Protein Function. Potency, µM (titrated, usually from 46.1 µM), for inactives: at the top dose activity, positive = more growth. 270,000 compounds, 0.4% hits. AID 2326, 2010; calls by dose curve; also: potency is read from the fitted curve at half-maximal effect; actives are rising curves; nearly all actives have a fitted effect of over 50% in size
#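 In this qHTS, NS1 from influenza A is expressed in budding yeast, where it slows growth. Cells are switched from glucose to 2% galactose medium (pH 6.0, -URA), treated with compound, and growth recovery is read at OD600.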
# The depositor's hits bear a star; ? = inconclusive; . = no result given. Unless noted, calls follow the shape of the dose curve; as a rule, active = well fitted inhibition curve with a large enough effect; inconclusive = small, poorly fitted or top-dose-only effect, or another doubt; inactive = no such curve, though single readings can be large or run the other way.
SMILES,Shiga inhibitor,SARS PLP yeast,Pf growth 96h,Pf growth 48h,CHX counter,NS1 inh
COc1cccc(CC2(CO)CCN(Cc3cnc(N4CCOCC4)s3)CC2)c1,-12,0%,37%,-26%,-1,0%
NNc1nc2sc3c(c2c(=O)n1Cc1ccccc1)CCC3,32,2%,15%,4%,12,6%
COc1ccc(-c2cc(=O)oc3cc(O)ccc23)cc1,11,-2%,16%,32%,-1,3%
O=C(CCc1nnc2ccc(N3CCCCC3)nn12)NCC1CCN(Cc2ccc(F)cc2)CC1,-3,0%,10µM*,?,13,-8%
CC(C)(C)n1nnnc1C(c1cccc(C#N)c1)N1CCC(Cc2ccccc2)CC1 (stereo not drawn),9,2%,.,2.6µM*,-2,-8%
Cc1cc(/C=N/NC(=O)c2ccsc2)c(C)n1-c1cnccn1,87*,-1%,27%,16%,42*,2%
O=C1CSC(c2cccc(F)c2)N1c1c(F)cccc1F (stereo not drawn),-6,1%,3%,-18%,2,-3%
CCOc1ccc2[nH]c3ncccc3c(=O)c2c1,40*,-3%,-24%,?,17,-5%
COC(=O)c1ccc(C2C(C#N)=C(C)NC3=C2C(=O)CC(C)(C)C3)cc1 (stereo not drawn),-22,-1%,9.3µM*,8%,-4,-9%
CCn1c(SCc2cccc(C)c2)nnc1-c1ccccc1,14,2%,?,?,7,-42%
CC(C)Oc1cccc(C(=O)NC(=S)Nc2cccnc2)c1,40,?,30%,104%,32*,5%
Cc1nc2c(c(=O)n1CCC1=CCCCC1)c1nc3ccccc3nc1n2/N=C/c1ccccc1,25,18%,-6%,.,5,-2%
CC(=O)N[C@@H](CC(=O)O)C(=O)N[C@@H](CCC(=O)O)C(=O)O,.,.,4.3µM*,?,.,.
O=C(NNC(=O)c1ccccc1Br)c1ccc(Cl)c(Cl)c1,3,-7%,104%,47%,0,-16%
Cc1ccsc1C(=O)Nc1ccc(C(=O)O)cc1,10,3%,92%,.,-1,-2%
CC(C)CCn1cnc2c(oc3nc4c(cc32)CCCC4)c1=O,14,-1%,-96%,0%,24*,-6%
CC1=C(C(=O)OC(C)C)C(c2cccc(F)c2)N2C(=O)C(C)SC2=N1 (stereo not drawn),-5,7%,?,12µM*,3,?
CCC(c1nnc(SCc2nc3ccccc3s2)n1Cc1ccccc1)N(C)C (stereo not drawn),56*,1%,.,.,32*,-2%
COc1ccc(Br)cc1S(=O)(=O)Nc1ncn[nH]1,-13,3%,-3%,-9%,-1,5%
CCC(C)(C)n1nnnc1C(c1ccc2ncccc2c1)N1CCN2CCCC2C1 (stereo not drawn),-5,-2%,142%,10µM*,-4,-76%
O=C(CN1CCC(O)CC1)N1c2ccccc2C=Cc2ccccc21,1,3%,2%,-13%,5,3%
Cc1ccc(C)c(N2CCN(C(=O)c3ccc(N4CCCC4=O)cc3)CC2)c1,-4,-1%,?,-32%,1,-34%
CC(NC(=O)c1ccco1)C(=O)N1CCCCC1 (stereo not drawn),-19,9%,?,12%,-2,7%
Cc1cccc(-n2c(SCC(=O)Nc3ncc(Cl)cc3Cl)nc3ccccc32)c1,13,-29%,4.7µM*,?,11,7%
CC(=O)n1cc(N(C(=O)CCl)c2ccc(C)cc2)c2ccccc21,4,-2%,?,?,22*,-5%
O=c1c2ccccc2[nH]c(=S)n1-c1ccc(Br)cc1,27,-1%,?,?,-2,.
CSCC[C@H](N)C(=O)N[C@@H](CCC(=O)O)C(=O)N[C@H](C(=O)NCC(=O)N[C@@H](Cc1c[nH]c2ccccc12)C(=O)N[C@@H](Cc1ccc(O)cc1)C(=O)N[C@@H](CCCNC(=N)N)C(=O)N[C@@H](CO)C(=O)N1CCC[C@H]1C(=O)N[C@@H](Cc1ccccc1)C(=O)N[C@@H](CO)C(=O)N[C@@H](CCCNC(=N)N)C(=O)N[C@H](C(=O)N[C@H](C(=O)N[C@@H](Cc1cnc[nH]1)C(=O)N[C@@H](CC(C)C)C(=O)N[C@@H](Cc1ccc(O)cc1)C(=O)N[C@@H](CCCNC(=N)N)C(=O)N[C@@H](CC(N)=O)C(=O)NCC(=O)N[C@@H](CCCCN)C(=O)O)C(C)C)C(C)C)C(C)C,-4,.,.,.,-4,.
CC(=O)C(=Nc1ccccc1Cl)NNc1ccc(Cl)cc1,1,-115%,4.7µM*,12µM*,0,?
NS(=O)(=O)c1ccc(CCNC(=O)COC(=O)CN2C(=O)C3CCCCC3C2=O)cc1 (stereo not drawn),-4,2%,5%,1%,-2,7%
